From PubChem BioAssay (EPA / NIEHS) come the findings set out here.

Activity calls are given as the source filed them. Rule for the calls: active = hit-call score of the fitted dose curve at least 0.9, where 1 is the maximum; inactive = score below 0.9.

Read-out in this test: Early growth response protein 1 (EGR1) transcription factor, EGR1 (gene 1958)
The test can be described thus: LTEA_HepaRG_EGR1: Life Technologies and Expression Analysis (LTEA) Assay for Early growth response protein 1 (EGR1) transcription factor using HepaRG (AID 2283490). The note with it: mRNA level, 48 h; actives raise or lower the signal. The method, then: LTEA_HepaRG is a cell based, multiplexed-readout assay that uses HepaRG, a human liver cell line, with measurements taken at 48 hours after chemical dosing on a 96-well plate.LTEA_HepaRG_EGR1 is one of 102 assay component(s) measured in the LTEA HepaRG cell culture assay. It is a marker of Cell proliferation, survival, death.Data from the assay component LTEA_HepaRG_EGR1 was analyzed into 1 endpoint. This assay endpoint, LTEA_HepaRG_EGR1, was analyzed with bidirectional fitting relative to DMSO as the negative control and baseline of activity. Using a type of inducible reporter, measures of mRNA induction for gain or loss-of-signal activity can be used to understand regulation of transcription factor activity. To generalize the intended target to other relatable targets, this assay endpoint is annotated to the dna binding intended target family, where the subfamily is zinc finger.
A total of 1060 chemcials from the ToxCast library were tested in eight-point concentration-response experiments. Cell culture and cytotoxicity assays were conducted at Thermo Fisher Scientific's Custom Services facility (Madison, WI). A single lot of human HepaRG cells (Thermo Fisher Scientific, Frederick, MD) was used for the cell culture experiments. 96-well format collagen type I coated plates of human HepaRG cells were prepared using established methods. Briefly, cryopreserved HepaRG cells were thawed, plated at a density of approximately 100,000 cells/well in HepaRG Thaw, Plate, and General Purpose media (HPRG770, Thermo Fisher Scientific), and incubated for 48 hours. 0.5% DMSO was selected as vehicle control to balance the requisite need of DMSO in HepaRG cultures to maintain differentiation (for example, baseline metabolism, proportions of hepatocytes vs. cholangiocytes), while enabling further hepatic receptor pathway activation (for example, PXR and CAR) in response to chemical exposure. 48 hours after plating, the culture medium was replaced with HepaRG Serum-Free Incudtion Media. Cells were exposed to each test chemical in duplicate and maintained in CO2 incubators for another 48 hours. Chemical plates were thawed to room temperature and 200x concentrations of treatment groups were prepared. 8-point conentration-reponse curves were made with the highest exposure at 100 uM, followed by half-log dilutions, all in 0.5% DMSO. Each test plate contained variouse controls, induction positive controls (1mM phenobarbital), cytotoxicity positive controls ([…] aflatoxin B1), vehicle controls (0.5% DMSO), and total lysis controls (0.5% DMSO). Cell morphology images were taken using an Essen IncuCyte FLR automated microscope, with six 96-well plates imaged in about 24 minutes. Images were captured and exported and JPEG files. Spent culture media was transfered to black-well plates for the LDH assay, and remaining media was sorted at -80 C for later use. Cells were treated with RLT buffer and frozen until shipped for gene expression analysis. Total RNA was isolated from the cell suspension in 75 uL of Buffer RLT (Qiagen, Germantown, MD 20874) by Quintiles/Expression Analysis (Durham, NC) using a custom isolation procedure. Total RNA from each plate well was transferred to a preamplification plate. Fluidigm's 96.96 Dynamic ArrayTM (Fluidigm, Amsterdam, the Netherlands) technology was used for gene expression analyses by quantitative reverse transcription polymerase chain reaction (qRT-PCR, performed by Quintiles/Expression Analysis, Durham, NC)89. Standard TaqManTM Assays (Applied Biosystems/ThermoFisher Scientific, Foster City, CA) were used to assess the expression of 93 genes selected based on their selectivity and sensitivity to important hepatic receptors known to be modulated by environmental chemicals; importance in human hepatocyte functionality; and hepatotoxicity. […]
Consider `OC(Cn1cncn1)(Cn1cncn1)c1ccc(F)cc1F`, for which the call was inactive.

As to `c1ccc2cc3ccccc3cc2c1`, the call was inactive.

As for `CCN(CC)C(=S)SSC(=S)N(CC)CC`, the molecule was called inactive.

With `NC(=O)NN=Cc1ccc([N+](=O)[O-])o1`, the outcome was inactive.

Regarding `OCCOCCOCCO`, the result was inactive.

As to `NNC(=O)c1ccncc1`, the call was inactive.

`CCOc1ccc2[nH]cc(C(=O)NCc3ccccc3)c(=O)c2n1`: the outcome was inactive.

`OCCNCCO`: the molecule was classed as inactive.

As to `C=CN1CCCC1=O`, the molecule was classed as inactive.

`CCCCOC(=O)c1ccccc1`: the result was inactive.

Turning to `COCc1nnc(-c2ccc[n+]([O-])c2)n1-c1c(Cl)c(Cl)cc2[nH]c(=O)c(=O)[nH]c12`, the molecule was called inactive.

With `OC[C@H]1O[C@@H]2O[C@H]3[C@H](O)[C@@H](O)[C@@H](O[C@H]4[C@H](O)[C@@H](O)[C@@H](O[C@H]5[C@H](O)[C@@H](O)[C@@H](O[C@H]6[C@H](O)[C@@H](O)[C@@H](O[C@H]7[C@H](O)[C@@H](O)[C@@H](O[C@H]1[C@H](O)[C@H]2O)O[C@@H]7CO)O[C@@H]6CO)O[C@@H]5CO)O[C@@H]4CO)O[C@@H]3CO`, the outcome was inactive.

As for `CCCCCCCCCC`, the outcome was inactive.

For `Cc1nc(-c2ccccn2)ncc1C(=O)Nn1cc(C)c2cc(F)ccc21`, the result was inactive.

Turning to `CCCCCCOC(=O)CC(CC(=O)OCCCCCC)(OC(=O)CCC)C(=O)OCCCCCC`, the call was inactive.

For the molecule `CC1(C)C(=O)N(Cl)C(=O)N1Cl`, the molecule was classed as inactive.

The term AC50 denotes the concentration giving half of the maximal activity seen. As to `Cc1nccn1-c1ccc(Sc2cccc(C3(C(N)=O)CCOCC3)c2)cc1`, the AC50 was 21.9 µM (active).

For the molecule `Cc1ncc([C@@H](CCCCCCc2ccc3c(n2)NCCC3)CC(=O)O)cn1`, the call was inactive.

`OCC(CO)(CO)CO`: the outcome was inactive.

For the molecule `C[C@@H](Oc1ccc(CNC(=O)c2cccnc2Oc2ccc3c(c2)OCO3)c(F)c1)C(=O)O`, the call was inactive.

With `CCCOc1ccc(S(=O)(=O)N2CCN(CC)CC2)cc1-c1nc2c(CC)n(Cc3ccccn3)nc2c(=O)[nH]1`, the molecule was called inactive.

In the case of `NC(=O)N1c2ccccc2C=Cc2ccccc21`, the result was inactive.

With `CC(C)c1nnc2ccc(-c3ocnc3-c3cc(F)ccc3F)cn12`, the AC50 is 12.3 µM (active).

Turning to `c1ccc(C(O[C@@H]2CCCN(CCc3ccc4c(c3)OCO4)C2)c2ccccc2)cc1`, the AC50 is 84.1 µM (active).

With `O=c1[nH]cnc2c1ncn2[C@H]1CC[C@@H](CO)O1`, the molecule was classed as inactive.

In the case of `O=C(NO)C1(NS(=O)(=O)c2ccc(Oc3ccc(F)cc3)cc2)CCOCC1`, the outcome was inactive.

Consider `CCCc1ccccc1`, for which the molecule was classed as inactive.

Take `CC(C)CCCCCCOC(=O)C1CCCCC1C(=O)OCCCCCCC(C)C` (stereo not given): the outcome was inactive.

Take `c1ccc2ncccc2c1`: the molecule was classed as inactive.

Regarding `Nc1ccn([C@@H]2O[C@H](CO)[C@@H](O)[C@@H]2O)c(=O)n1`, the call was inactive.

Consider `CC(C)CC(C)O` (stereo not given), for which the molecule was classed as inactive.

With `C[C@]12C=CC(=O)C=C1CC[C@H]1[C@@H]3C[C@@H](O)[C@](O)(C(=O)CO)[C@@]3(C)C[C@H](O)[C@@]12F`, the result was inactive.

For the molecule `CCCCCCCCCCCCCCO`, the molecule was called inactive.

For the molecule `CCc1cccc(CC)c1N`, the call was inactive.

For `CC[C@H](C)C(=O)O[C@H]1C[C@H](O)C=C2C=C[C@H](C)[C@H](CC[C@@H](O)C[C@@H](O)CC(=O)O)[C@H]21`, the molecule was classed as inactive.

With `CC(=O)c1ccccc1`, the outcome was inactive.

With `O=C1CN(N=Cc2ccc([N+](=O)[O-])o2)C(=O)N1`, the call was inactive.

As to `CC(C)C(=O)Nc1ccc([N+](=O)[O-])c(C(F)(F)F)c1`, the AC50 is 81.9 µM (active).

Turning to `COS(C)(=O)=O`, the result was inactive.

Turning to `O=C(O)[C@H](O)[C@@H](O)C(=O)O`, the call was inactive.
